# Bioassay records as filed in PubChem.
# An excerpt weighted towards active compounds, which were near 3.7% of everything screened.
# AF4-AF9 inh = MLL-AF4/AF9 protein interaction inhibition. inhibition, % at 10 µM. 0.47% of 350,000 active. P42568. AID 651704. AlphaScreen, biotin-AF4 peptide binding to FLAG-AF9;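 active means every replicate reaching a set inhibition limit, whatever the replicate mean, cut at about 25% in these data; inconclusive means mean inhibition reaches that limit but some replicates miss it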;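 further: 0% = plate neutral control median and 100% = total signal loss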
# Target sequence (P42568 whole entry, looked up): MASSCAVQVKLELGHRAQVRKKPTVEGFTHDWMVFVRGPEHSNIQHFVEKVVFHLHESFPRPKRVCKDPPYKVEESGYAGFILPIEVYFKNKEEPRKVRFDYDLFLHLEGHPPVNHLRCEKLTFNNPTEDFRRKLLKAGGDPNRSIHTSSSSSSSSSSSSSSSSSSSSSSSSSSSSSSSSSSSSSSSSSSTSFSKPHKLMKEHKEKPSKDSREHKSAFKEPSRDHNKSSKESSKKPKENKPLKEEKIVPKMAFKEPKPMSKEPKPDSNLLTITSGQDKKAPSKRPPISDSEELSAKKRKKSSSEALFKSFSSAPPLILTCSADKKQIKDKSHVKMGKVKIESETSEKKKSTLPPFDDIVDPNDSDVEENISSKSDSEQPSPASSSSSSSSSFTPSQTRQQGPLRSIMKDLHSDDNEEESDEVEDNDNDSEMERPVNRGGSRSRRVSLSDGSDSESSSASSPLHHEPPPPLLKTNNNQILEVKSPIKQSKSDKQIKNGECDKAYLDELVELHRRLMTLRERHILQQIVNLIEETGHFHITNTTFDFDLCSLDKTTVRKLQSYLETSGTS
# esBAF inh = blocks esBAF chromatin remodeling in mouse ES cells. Bmi1-luciferase knock-in reporter, 24 h; 100% = twice the neutral-well signal. reporter increase, % at 12.5 µM. 2% of 350,000 active. AID 602393; in the data active means activation above about 40%; inconclusive means no clear call, values can overlap the other calls;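 further: 0% = median of the plate's neutral control wells and 100% = double that signal; a rise in the Bmi1 reporter signal indicates esBAF inhibition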
# Wnt bcat act = activates Wnt/beta-catenin signaling in a reporter cell assay. activator, plate reader. AID 743398. activation, % at 9.35 µM. 1.2% of 300,000 active; in the data active means activation above about 30%, passing the limit was not always enough; inconclusive means no clear call, values can overlap the other calls;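 further: 0% = neutral control wells and 100% = positive control wells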
# Ecoli rRNA inh = inhibits bacterial ribosomal RNA function over humanized ribosomes; E. coli WT GFP vs humanized-ribosome RFP mutants, fluorescence, 24 h; stronger effect = lower value; DMSO median 0, no signal -100; GFP signal change (wild-type ribosome), % (no concentration beside the values); 1.6% of 350,000 active;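 active means significant combined selectivity score with lowered wild-type GFP, culture density cut under 30%, mutant RFP and density less affected; inactive means any of these conditions unmet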
# MITF TRPM1 HTS = MITF TRPM1 promoter activation in melanoma cells; SK-MEL-5 TRPM1-promoter luciferase, 24 h; % of positive control, neutral wells = 0; activation, % at 12.5 µM; 0.75% of 300,000 active; AID 588334;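 active means mean activation of at least 80% with every replicate also reaching 80%; inconclusive means mean reaches 80% but some replicate falls short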;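 further: 0% = neutral control wells and 100% = parthenolide positive control wells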
# Numbers without * were called inactive; ? = inconclusive; · = no result shown.
SMILES,AF4-AF9 inh,esBAF inh,Wnt bcat act,Ecoli rRNA inh,MITF TRPM1 HTS
NNC(=O)c1nn(-c2ccc(Cl)cc2)cc1O,-10.8,-1.1,2.9,-19.4*,-11.4
S=C(c1ccc(-c2ccccc2Cl)o1)N1CCOCC1,·,31.3,·,·,76.3
O=[N+]([O-])c1ccc(Cl)c(S(=O)(=O)Nc2cccc(-c3ccc(N4CCOCC4)nn3)c2)c1,-1.4,31.6,9.5,-7.6,86.4*
Cc1ccc(NC(=O)Cc2nc(CSc3nnc(-c4ccc5c(c4)OCO5)o3)cs2)cc1,·,51.0*,18.4,·,·
Cc1cc(C)n2c(Nc3ccc4c(c3)OCCO4)c(-c3ccccc3)nc2n1,·,28.4,40.9*,·,·
NC(=O)c1oc2ccccc2c1NC(=O)c1nc2ccccc2s1,·,62.9*,·,·,59.9
CCc1ccccc1-n1c(SCC(=O)N2CCCC2)nnc1-c1ccccn1,·,-3.4,64.8*,·,1.0
Cc1ccc(S(=O)(=O)N2CCCC(C(=O)Nc3ccc(NC(=O)c4ccccn4)cc3)C2)cc1 (stereo not drawn),·,26.0,60.5*,·,36.9
CNCCCN1c2ccccc2CCc2ccccc21,5.3,-1.9,-2.5,·,2.5
O=C(O)c1ccc(Cl)c(S(=O)(=O)Nc2ccccc2N2CCOCC2)c1,-3.9,·,-0.8,-3.6,1.2
O=C(O)c1ccc(NC(=S)NC(=O)c2ccc3ccccc3c2)cc1,-1.3,40.8*,18.4,-1.0,2.0
C[C@@H]1CN([C@@H](C)CO)C(=O)c2cc(NC(=O)c3ccncc3)ccc2O[C@H]1CN(C)Cc1ccccc1,0.5,-0.1,·,2.4,·
O=c1c(C/C=C/c2ccccc2)c(O)ccn1Cc1ccc(Cl)cc1Cl,-1.6,·,-1.2,-18.6,18.4
CC1CCCCC1NC(=O)Cn1nc(-c2ccccc2)ccc1=O (stereo not drawn),26.9*,-0.3,-3.4,0.2,5.6
C[C@@H](NC(=O)C[C@H]1C=C[C@@H](NC(=O)C2CC2)[C@H](CO)O1)c1ccccc1,-0.4,-3.2,·,-0.1,·
CCOC(=O)C1(Cc2cccc(OC)c2)CCCN(C(=O)CNC(C)=O)C1 (stereo not drawn),-1.5,64.6*,10.2,-1.4,64.2
CC1CC(Nc2ccccc2)c2ccccc2N1C(=O)c1ccncc1 (stereo not drawn),-1.0,-4.8,1.7,0.5,0.4
O=C(c1ccco1)n1nc(-c2ccccc2)nc1SCc1ccccc1,·,47.4*,41.4*,·,58.4
Cc1cccc(Nc2nc(-c3ccc(O)cc3O)cs2)n1,-2.7,44.9*,18.6,-31.4,·
Fc1ccccc1/C=N/Nc1ccc(Cl)nn1,-1.8,54.9*,0.9,2.2,49.4
CCN(CC)S(=O)(=O)c1ccc2oc(Nc3ccc(OC)cc3OC)nc2c1,2.0,8.2,-2.1,3.6,-0.6
O=C(O)c1ccc(N/N=C/c2ccnc3ccccc23)cc1,2.1,·,0.9,-6.7,79.6
C[C@@H]1CN([C@H](C)CO)C(=O)c2cc(-c3cncnc3)cnc2O[C@H]1CN(C)C(=O)Cc1cccnc1,-7.1,2.2,·,1.0,·
COc1ccc2cc(C(=O)c3ccccc3)c(=O)oc2c1,·,65.7*,·,·,65.7
CCC(=O)Nc1ccc2c(c1)OC[C@@H](C)N(Cc1ccccc1F)C[C@H](C)[C@H](OC)CN(C)C2=O,7.5,9.3,·,-4.9,·
SMILES,AF4-AF9 inh,esBAF inh,Wnt bcat act,Ecoli rRNA inh,MITF TRPM1 HTS
O=C(Nc1ccc2nc(C3CC3)n(Cc3ccccc3)c(=O)c2c1)C1CC1,2.9,67.2*,23.9,9.8,114.9*
CCCCCC(=O)NC(=S)Nc1ccccc1C(=O)OC,·,0.5,14.0,·,9.2
CN(C)CC#Cc1ccc([C@H]2[C@@H](CO)N3CCCCN(CC4CC4)C[C@H]23)cc1,26.1*,·,·,4.2,·
CC(C)[C@H](C)NC(=O)N(C)C[C@H]1OCc2ccccc2-c2ccccc2C(=O)N([C@@H](C)CO)C[C@@H]1C,-4.2,-0.1,·,0.6,·
CCC(C)(C)C1CCC2(CC1)NC(=O)N(CC(=O)N(C)CCOc1ccc(Cl)cc1)C2=O (stereo not drawn),-2.1,-0.2,0.9,12.7,-22.4
CCOC(=O)c1c(C=O)c2ccccc2n1CC,-2.2,2.6,-2.8,-6.4,-5.7
O=C(C1CC1)N1CC[C@@H]2[C@H](CO)Nc3ccc(Br)cc3[C@@H]21,-0.4,58.0*,·,-0.8,·
Cc1ccsc1-c1cc2nc(NCCOc3ccccc3Cl)n(C)c(=O)c2s1,-12.2,16.8,·,·,·
O=C(NC(=S)NCC1CCCO1)c1ccc(Cl)cc1 (stereo not drawn),7.2,·,1.9,1.4,87.7*
OC[C@H]1[C@@H](c2ccc(C3=CCCC3)cc2)[C@@H]2CN(CCC(F)(F)F)CCCCN12,10.7,·,·,·,·
CCOC(=O)C1(Cc2cccc(OC)c2)CCN(Cc2ccccc2)CC1,3.2,-0.2,-1.1,-8.7,-0.3
Cc1ccc(Nc2nc3c(c(=O)[nH]2)CCCC3)cc1,·,69.9*,·,·,36.8
